Some test systems named below: SR leukemia; RPMI-8226 leukemia; OVCAR-8 ovarian; OVCAR-5 ovarian; OVCAR-4 ovarian; SK-OV-3 ovarian; IGROV1 ovarian; OVCAR-3 ovarian; HS 578T breast; NCI/ADR-RES ovarian; T-47D breast; BT-549 breast; MDA-MB-435 melanoma; MCF7 breast; HCT-116 colon; HCC-2998 colon; KM12 colon; SW-620 colon.
Test in all cases: NCI-60 one-dose screen, 48 h (100 = growth as untreated, 0 = no growth, -100 = all killed)
Holding throughout (settings): 10 µM unless noted

Here are results for 9 molecules from PubChem BioAssay (NCI).

Compounds without any hit were thinned out: in the full panel of roughly 83,000, 20% have a hit.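 Values shown are percent growth following 48 h exposure of cells in 96-well plates to a single concentration of compound; below 10 was considered active.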 Unmarked numbers belong to inactive results. Calls of active or inactive are those of the source.

As to `COc1cc(CNC(=O)CCCC/C=C/C(C)C)ccc1OCc1nnc(Nc2ccccc2F)o1`, the growth with SR leukemia is 67.3%; with RPMI-8226 leukemia it was 64.9%; with OVCAR-8 ovarian it was 45.2%; in the experiment with OVCAR-5 ovarian, 77.7%; in the experiment with OVCAR-4 ovarian, 0.691% (active); in the experiment with SK-OV-3 ovarian it was 48.6%. In addition, the growth in the experiment with IGROV1 ovarian was 58.4%; in the experiment with OVCAR-3 ovarian it was 68.3%; in the experiment on HS 578T breast, 83.7%; in the experiment on NCI/ADR-RES ovarian, 43.3%; in the experiment on T-47D breast, 65%; in the experiment with BT-549 breast it was 76.9%. In addition, the growth in the experiment on MDA-MB-435 melanoma was 100%; with MCF7 breast, 66.9%; in the experiment with HCT-116 colon it was 53.5%; in the experiment on HCC-2998 colon it was 90.8%; in the experiment with KM12 colon, 78.8%.

For `O=C(Nc1ccc(-n2cc(-c3ccncc3)c(-c3ccc(Cl)c(O)c3)n2)cc1)Nc1cc(C(F)(F)F)cc(C(F)(F)F)c1`, the growth in the experiment on SR leukemia was -0.887% (active); in the experiment on RPMI-8226 leukemia, -25.7% (active); in the experiment with OVCAR-8 ovarian, 18.2%; in the experiment on OVCAR-5 ovarian it was 38.2%; in the experiment with OVCAR-4 ovarian it was 26.5%; with SK-OV-3 ovarian, 15%. Besides, the growth is 23.4% in the experiment on IGROV1 ovarian; 17.3% in the experiment with OVCAR-3 ovarian; -31.2% (active) in the experiment on HS 578T breast; 11.3% with NCI/ADR-RES ovarian; 23.8% in the experiment on T-47D breast; 6.62% (active) in the experiment with MDA-MB-435 melanoma. Besides, the growth in the experiment on SW-620 colon was 26.1%; in the experiment with MCF7 breast it was 11%; with HCT-116 colon, 10.5%; in the experiment on HCC-2998 colon it was 36.1%.

For the molecule `COc1ccc2cn3c4ccc(O)cc4[nH]c(=O)c3c2c1`, the growth is 16.1% in the experiment with SR leukemia; 13.2% in the experiment on RPMI-8226 leukemia; 12.7% in the experiment with OVCAR-8 ovarian; 21% in the experiment with OVCAR-5 ovarian; -2.67% (active) in the experiment on OVCAR-4 ovarian; -1.15% (active) with SK-OV-3 ovarian. The growth was 17.6% with IGROV1 ovarian; -7.15% (active) in the experiment with OVCAR-3 ovarian; -22.4% (active) in the experiment on HS 578T breast; -39% (active) with NCI/ADR-RES ovarian; 33.9% in the experiment on T-47D breast; -37.7% (active) in the experiment on MDA-MB-435 melanoma. The growth in the experiment on SW-620 colon is 11.3%; with MCF7 breast, -5.85% (active); with HCT-116 colon it was 10.6%; in the experiment on HCC-2998 colon it was 19.3%; with KM12 colon, 11.9%.

For the molecule `Cc1ccccc1-n1c(C)nc2cc(NC(=O)c3ccc(Cl)cc3)ccc2c1=O`, the growth in the experiment with SR leukemia was 73.7%; with RPMI-8226 leukemia, 44.6%; with OVCAR-8 ovarian, 84%; with OVCAR-5 ovarian, 75.9%; in the experiment with OVCAR-4 ovarian, 30.1%; in the experiment with SK-OV-3 ovarian it was 83.2%. Further, the growth in the experiment on IGROV1 ovarian is 78.6%; in the experiment with OVCAR-3 ovarian, 58.9%; in the experiment with HS 578T breast, 82.1%; in the experiment with NCI/ADR-RES ovarian, 82.4%; with T-47D breast, 29%; with MDA-MB-435 melanoma it was 43.7%. Also, the growth was 86% in the experiment on SW-620 colon; 57.8% with MCF7 breast; 74.8% with HCT-116 colon; 80.9% with HCC-2998 colon; 76.6% with KM12 colon.

As to `C=CC1CN2CCC1CC2C(O)c1ccnc2ccc(OC)cc12` (configuration not stated), the growth with SR leukemia is 113%; with RPMI-8226 leukemia, 108%; with OVCAR-8 ovarian, 88.4%; with OVCAR-5 ovarian it was 93.1%; with OVCAR-4 ovarian, 102%; in the experiment with SK-OV-3 ovarian it was 93.9%. For the same molecule, the growth in the experiment with IGROV1 ovarian was -5.34% (active); in the experiment on OVCAR-3 ovarian, 105%; with HS 578T breast, 99.9%; in the experiment with NCI/ADR-RES ovarian, 107%; in the experiment with T-47D breast, 102%; with MDA-MB-435 melanoma, 100%. Moreover, the growth is 105% in the experiment with SW-620 colon; 91% in the experiment on MCF7 breast; 49.8% in the experiment on HCT-116 colon; 155% in the experiment with HCC-2998 colon; 112% in the experiment on KM12 colon.

With `CC(C)(C)C(=O)OCOP(=O)(OCOC(=O)C(C)(C)C)C1CC(O)N(O)C1=O` (configuration not stated), the growth was 8.3% (active) in the experiment with SR leukemia; 9.24% (active) in the experiment on RPMI-8226 leukemia; 13.7% in the experiment on OVCAR-8 ovarian; 73.8% in the experiment with OVCAR-5 ovarian; 74.4% with OVCAR-4 ovarian; 52.5% in the experiment with SK-OV-3 ovarian. The growth with IGROV1 ovarian is 3.72% (active); in the experiment with OVCAR-3 ovarian, 53.6%; with HS 578T breast, -4.97% (active); in the experiment on NCI/ADR-RES ovarian, 44.6%; in the experiment with T-47D breast, 36%; in the experiment on MDA-MB-435 melanoma, 68.5%. Further, the growth with SW-620 colon was 39.1%; in the experiment with MCF7 breast it was 15.3%; in the experiment on HCT-116 colon, 20.9%; with HCC-2998 colon, 38.1%; in the experiment on KM12 colon, 33.3%.

Regarding `CC(C)CCCCCOC(=O)c1ccccc1SSc1ccccc1C(=O)OCCCCCC(C)C`, the growth in the experiment with SR leukemia was 86.9%; with RPMI-8226 leukemia it was 88.8%; in the experiment on OVCAR-8 ovarian, 104%; in the experiment with OVCAR-5 ovarian, 106%; with OVCAR-4 ovarian, 109%; in the experiment with SK-OV-3 ovarian, 108%. Also, the growth with IGROV1 ovarian was 116%; with OVCAR-3 ovarian, 111%; with HS 578T breast it was 104%; in the experiment on NCI/ADR-RES ovarian, 107%; with T-47D breast, 89.6%; in the experiment with MDA-MB-435 melanoma, 107%. The growth with SW-620 colon is 101%; with MCF7 breast, 93.6%; with HCT-116 colon it was 98.5%; in the experiment on HCC-2998 colon, 110%; in the experiment on KM12 colon, 106%.

`COc1ccc2c(c1)cn1c3ccc(O)cc3[nH]c(=O)c21`: the growth with SR leukemia was 3.4% (active); in the experiment on RPMI-8226 leukemia it was -20.2% (active); in the experiment with OVCAR-8 ovarian, 15%; with OVCAR-5 ovarian, 18.7%; in the experiment with OVCAR-4 ovarian it was 28.6%; in the experiment with SK-OV-3 ovarian it was 11.3%. In addition, the growth in the experiment on IGROV1 ovarian was 13.2%; in the experiment with OVCAR-3 ovarian, -21.9% (active); in the experiment on HS 578T breast, -22.9% (active); in the experiment with NCI/ADR-RES ovarian it was 1.78% (active); in the experiment on T-47D breast it was 37.2%; in the experiment on MDA-MB-435 melanoma, 1.04% (active). For the same molecule, the growth in the experiment on SW-620 colon is 8.4% (active); with MCF7 breast, -4.36% (active); in the experiment on HCT-116 colon it was -85.4% (active); in the experiment on HCC-2998 colon, 11.8%; with KM12 colon, 9.45% (active).

As to `CC(C)(C)c1ccc(OCCOC(=O)CBr)cc1`, the growth with SR leukemia was 44.7%; in the experiment with RPMI-8226 leukemia, 88.2%; in the experiment with OVCAR-8 ovarian, 83.8%; in the experiment with OVCAR-5 ovarian it was 104%; with OVCAR-4 ovarian, 98.8%; with SK-OV-3 ovarian it was 104%. Also, the growth is 2.57% (active) with IGROV1 ovarian; 101% with OVCAR-3 ovarian; 108% with HS 578T breast; 108% in the experiment on NCI/ADR-RES ovarian; 94.2% with T-47D breast; 112% in the experiment with MDA-MB-435 melanoma. Also, the growth is 86.2% in the experiment with SW-620 colon; 98.3% in the experiment on MCF7 breast; 83.7% in the experiment with HCT-116 colon; 104% in the experiment on HCC-2998 colon; 87.7% in the experiment on KM12 colon.
